D1 mod: allosterically modulates the human D1 dopamine receptor | HEK293 D1, CRE-luciferase, dopamine EC30 potentiation; actives deviate in either direction | B-score at 10 µM | hit rate 5.9% among 58,000 | AID 641;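 active = luminescence count or its row- and column-corrected plate score outside the 99.7% band of the plate's sample wells, on either side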
CYP2C9 inh: human CYP2C9 inhibition; P11712; CYP2C9 Supersomes, luciferin-H conversion, luminescence; inhibition, % at 5 µM; hit rate 20% among 96,000; AID 777;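 active = blocking of liver enzyme CYP2C9 beyond about 50% at 5 µM, limit read from the data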
CYP2C19 act: activators of human cytochrome P450 2C19; recombinant CYP2C19, luciferin-H EGE luminescence; active compounds read high; 0 = fully inhibited enzyme, 1 = untreated enzyme; 96,000 tested, under 10 active; activation factor at 5 µM;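 active = activation factor of at least 2 at 5 µM in the primary screen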
CYP2C19 inhib: blocks human cytochrome P450 2C19 | P33261 | CYP2C19 Supersomes, luciferin-H EGE luminescence, 30 min | inhibition, % at 5 µM | hit rate 21% among 96,000 | AID 778;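 active = CYP2C19 inhibition above a set limit at 5 µM in the primary screen, cut at about 50% in these data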
CYP2C9 act: activators of human CYP2C9; P11712; recombinant CYP2C9, luciferin-H conversion, luminescence; active compounds read high; factor 1 = untreated enzyme, 0 = blocked; activation factor at 5 µM; hit rate 1.4% among 96,000; AID 1024;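 active = activation factor of 2 or more for CYP2C9 at a 5 µM dose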
hDAT+cocaine: human DAT dopamine uptake with cocaine, either direction; LLC-PK1 hDAT cells, [14C]-dopamine uptake with cocaine IC80; actives deviate in either direction; hit rate 1.3% among 110,000; AID 449768; B-score at 10 µM; Q01959;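 active = Z score or B-score, a plate-position-corrected score, falls beyond the plate's 99.7% confidence bounds, in either direction; inactive = both scores lie inside the 99.7% bounds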
Target sequence (Q01959 whole entry, looked up): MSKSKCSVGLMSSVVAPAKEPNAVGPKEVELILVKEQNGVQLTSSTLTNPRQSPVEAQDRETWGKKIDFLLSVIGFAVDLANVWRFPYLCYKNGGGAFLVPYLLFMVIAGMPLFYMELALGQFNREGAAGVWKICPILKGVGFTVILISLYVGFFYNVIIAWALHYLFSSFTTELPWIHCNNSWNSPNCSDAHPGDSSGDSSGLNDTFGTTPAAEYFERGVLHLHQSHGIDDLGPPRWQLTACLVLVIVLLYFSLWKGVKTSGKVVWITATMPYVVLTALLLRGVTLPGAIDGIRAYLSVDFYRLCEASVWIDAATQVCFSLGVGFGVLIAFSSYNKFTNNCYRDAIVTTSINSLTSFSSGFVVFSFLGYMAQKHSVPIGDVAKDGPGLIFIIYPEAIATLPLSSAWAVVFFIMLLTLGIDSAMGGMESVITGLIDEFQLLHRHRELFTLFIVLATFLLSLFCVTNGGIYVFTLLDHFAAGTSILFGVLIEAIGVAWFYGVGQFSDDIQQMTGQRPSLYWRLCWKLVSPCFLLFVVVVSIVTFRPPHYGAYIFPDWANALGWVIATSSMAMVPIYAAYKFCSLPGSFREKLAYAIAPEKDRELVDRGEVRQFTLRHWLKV
Large screens that a line does not name were inactive. The list is not random: actives were taken first. Their share in the collection is about 28%.

CCOC(=O)C1CCN(c2ncnc3c2oc2ccccc23)CC1	none
CCCCNC(=S)Nc1ccccc1F	none (no result: D1 mod)
CCN1CCn2c3c(c4cc(C)ccc42)CCCC31 (stereo not given)	CYP2C9 inh 51.6, CYP2C19 inhib 53.8
CCN1CCc2nc(SCC(=O)Nc3ccc(OC)cc3)c(C#N)cc2C1	CYP2C9 inh 73 (no result: D1 mod)
O=C(Nc1ccccc1)c1ccc(F)c(S(=O)(=O)N2CCOCC2)c1	CYP2C9 inh 56, CYP2C19 inhib 57
COc1nc(N)c(S(=O)(=O)c2ccccc2)cc1C#N	CYP2C9 act 2.4 (no result: D1 mod)
COC(=O)C1=C(C)NC(=O)/C1=C\c1cc(C)n(-c2cccc(C)c2)c1C	CYP2C9 inh 84.0, CYP2C19 inhib 78.8 (no result: D1 mod)
O=C(COC(=O)[C@H](Cc1c[nH]c2ccccc12)NC(=O)c1ccc(Cl)cc1)Nc1ccc2c(c1)OCO2	CYP2C9 inh 98.5 (no result: D1 mod)
c1ccc(C2OC3c4cccc5cccc(c45)C3N2c2ccccc2)cc1 (stereo not given)	none (no result: D1 mod, CYP2C9 inh, CYP2C19 act, CYP2C19 inhib, CYP2C9 act)
CC(=O)Nc1ccc(S(=O)(=O)N2CCN(c3cc(C)ccc3C)CC2)cc1	CYP2C9 inh 85.3
CCCCNc1nc(-c2ccccc2)nc(-n2ccnc2)n1	CYP2C9 inh 85, CYP2C19 inhib 86 (no result: D1 mod)
COC(=O)c1nc(-c2ccc(C)cc2)oc1N(C)C	CYP2C9 act 2.4
CC1=C([N+](=O)[O-])C(c2cccc(Br)c2)C2=C(N1)c1ccccc1C2=O (stereo not given)	CYP2C9 inh 98.3, CYP2C19 inhib 87.6 (no result: D1 mod)
Cc1ccc2ccc(C3C(=O)c4ccccc4C3=O)nc2c1	none (no result: D1 mod, CYP2C9 inh, CYP2C19 act, CYP2C19 inhib, CYP2C9 act)
O=C(NCc1ccccn1)c1ccc(Cl)cc1Cl	none
O=C(Nc1ccc(Cl)cc1)Nc1ccc2c(c1)N1CCN=C1S2	CYP2C9 inh 67
CC(C)(C)NS(=O)(=O)c1ccc(-c2csnn2)s1	CYP2C19 inhib 93 (no result: D1 mod)
c1ccc(-c2nnc(CSc3nc4ccccc4[nH]3)o2)cc1	CYP2C9 inh 66.8, CYP2C19 inhib 89.8
Cc1ccc(S(=O)(=O)NCc2ccco2)cc1C	CYP2C19 inhib 80, CYP2C9 act 2.7
Cc1cc(C)nc(SCc2nnc(SCC(=O)Nc3ccc(C)c(C)c3)o2)n1	CYP2C9 inh 74, CYP2C19 inhib 88 (no result: hDAT+cocaine)
Cc1ccc(-n2c(SCC(=O)NCC3CCCO3)nnc2-c2ccoc2C)cc1 (stereo not given)	CYP2C19 inhib 84.6
Cn1c(SCC(=O)Nc2nccs2)nnc1-c1ccncc1	none
Clc1ccc(OCc2nn3c(C4CCCCC4)nnc3s2)cc1	CYP2C9 inh 90.1
CC1CCN(C(=O)CSCc2ccc(Cl)cc2)CC1	none (no result: D1 mod)
COc1ccc(C(=O)N2CCN(c3nnnn3-c3ccccc3)CC2)cc1OC	none (no result: D1 mod)
O=C(O)/C=C\C(=O)Nc1ccccc1C(=O)NCc1ccccc1	none (no result: D1 mod, CYP2C9 inh, CYP2C19 act, CYP2C19 inhib, CYP2C9 act)
CCOC(=O)c1[nH]c2ccc(OC)cc2c1NS(=O)(=O)c1ccc(OC)cc1OC	CYP2C9 inh 67, CYP2C19 inhib 57
C=CCNCCCCOc1ccc(C)cc1[N+](=O)[O-]	none (no result: D1 mod)
Nc1cc(C(=O)OCC(=O)N2CCCC2)ccc1Cl	none (no result: D1 mod)
CCOC(=O)c1sc2ccccc2c1OC(=O)c1ccccc1	CYP2C9 inh 90, CYP2C19 inhib 85 (no result: D1 mod)
Cc1c(NC(=O)c2cc(-c3cccs3)on2)c(=O)n(-c2ccccc2)n1C	none
CCOCCCNC(=O)C(c1ccc(Cl)cc1)N1CCN(c2ccccc2)CC1 (stereo not given)	CYP2C19 inhib 51
Nc1nc(SCC(=O)NC2CCCC2)[nH]c(=O)c1-c1ccccc1	none (no result: D1 mod)
O=C(Nc1cc2c(cc1Br)OCCO2)c1cccs1	CYP2C19 inhib 57.2 (no result: D1 mod)
CCCOc1nc(N)c(C#N)c(-c2ccccc2F)c1C#N	none
CCN(CCCNC(=O)CC1Oc2ccc(C)cc2NC1=O)Cc1ccccc1 (stereo not given)	none
Cc1ccc2[nH]c(=O)c(CN(Cc3ccc4c(c3)OCO4)Cc3nnnn3C3CCCC3)cc2c1	CYP2C9 inh 61 (no result: hDAT+cocaine)
CN1CCCC(OC(=O)CCCC(=O)OC2CCCN(C)C2)C1 (stereo not given)	none

From PubChem
